MBNL1-CUG inh = qHTS Assay for Inhibitors of MBNL1-poly(CUG) RNA binding. Potency, µM (series often up to 57.5 µM), for the others: at the highest dose activity change, negative = inhibition, most hits filed as inhibitors. TR-FRET MBNL1-His/biotin-(CUG)12 binding, 665/545 ratio. Muscleblind-like protein 1 (Homo sapiens), Q9NR56. 0.036% of 280,000 active; active = well fitted inhibition curve with a large enough effect in the signal ratio, with a control signal flat, not every such curve was filed as active; inconclusive = small, poorly fitted or top-dose-only effect, or effect the other way, or a change in a side signal; inactive = no such curve, though single readings can be large or run the other way; the % refers to the signal ratio; also: % is scaled to controls: 0 for no effect and ±100 for the full control effect
Target sequence (Q9NR56 whole entry, looked up): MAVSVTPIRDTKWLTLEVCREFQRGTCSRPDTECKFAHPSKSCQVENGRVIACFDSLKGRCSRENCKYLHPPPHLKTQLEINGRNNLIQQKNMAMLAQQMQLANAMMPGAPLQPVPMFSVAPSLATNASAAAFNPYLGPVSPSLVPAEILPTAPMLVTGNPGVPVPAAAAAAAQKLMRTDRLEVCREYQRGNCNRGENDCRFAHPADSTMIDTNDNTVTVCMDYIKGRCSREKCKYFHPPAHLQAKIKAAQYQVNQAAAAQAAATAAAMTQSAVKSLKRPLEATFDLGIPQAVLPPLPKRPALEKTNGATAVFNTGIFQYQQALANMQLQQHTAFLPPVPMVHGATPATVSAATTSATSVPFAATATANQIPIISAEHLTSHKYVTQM
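Compound titration spanned 92 nM–58 uM against the MBNL1-His/biotin-(CUG)12 complex. After 60 min at room temperature with 5 nM streptavidin-XL665 and 0.055 ng/ul terbium anti-His, ratiometric 665/545 nm emission (Ex 340 nm) normalized to controls.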
Abeta rescue = qHTS for compounds that reverse cellular toxicity of Amyloid beta (A-beta) peptide in yeast: Primary Screen. yeast expressing A-beta42, growth rescue, OD600, 48 h; response scale: 0% DMSO, 100% iron-clioquinol control. Potency, µM (series often up to 46.1 µM), actives largely listed as activators. 0.063% of 410,000 active. AID 1347071, 2019; also: nearly all actives have a fitted effect of over 55% in size
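Yeast A-beta toxicity model in growth medium with pinned compounds, 48 h at 30 C; growth read as absorbance at 600 nm. Normalized to FeCl3/clioquinol equimolar mix (positive) and DMSO (negative).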
Glioma ERSR ind = qHTS for Inducers of the Endoplasmic Reticulum Stress Response (ERSR) in Human Glioma: qHTS; U87-MG GRP78 promoter luciferase reporter, 16 h; Potency, µM, without a hit: at the highest dose activation, most hits filed as activators; 0.02% of 420,000 active; also: series mostly up to about 76 µM; % of control where 0% means no effect; nearly all actives have a fitted effect of over 35% in size
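Stably transfected U87-MG glioma cells carrying a GRP78-based luciferase sensor; 16 h compound incubation. Luminescence end-point read 10 min after Bright-Glo addition at room temperature.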
aSyn yeast inh = qHTS of alpha-syn Inhibitors; Yeast expressing alpha-synuclein, growth rescue, BacTiter-Glo, 24 h; Potency, µM (doses to about 46.1 µM), for the others: at the top dose growth rescue (activation), hits mostly activators; 0.14% of 370,000 active; also: % of control where 0% means no effect; nearly all actives have a fitted effect of over 65% in size
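Galactose-induced alpha-syn yeast (OD600=0.02, raffinose-pregrown) + pinned cpd, 24 hr, 30 deg C; growth by BacTiter-Glo luminescence. Growth restoration scores as activation.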
FUS suppressor = qHTS for Suppressors of FUS Proteinopathy: Primary screen using FUS-linked yeast assay. 0.24% of 390,000 active. S. cerevisiae FUS-expressing, growth rescue, OD600, 24 h. Potency, µM (top dose mostly 76.6 µM), hits mostly activators. AID 1347120, 2019;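 also: plate controls were DMSO vehicle for no effect and reference control for full effect; nearly all actives have a fitted effect of over 55% in size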
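Cultures pregrown in 2.5% raffinose medium are shifted to minimal medium containing 2% galactose to express toxic FUS. Compounds are tested at several concentrations. After 24hr at 30C, growth is quantified at 600 nm absorbance.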
TDP43 rescue = qHTS of TDP-43 Inhibitors; Potency, µM (titrated, usually from 46.1 µM), for inactives: top-dose growth rescue (activation), hits mostly activators; 1.8% of 410,000 active; AID 652104, 2013; TDP-43 expressing yeast growth rescue, BacTiter-Glo, 24 h; also: % of control where 0% means no effect; nearly all actives have a fitted effect of over 50% in size
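Yeast cells expressing TDP-43 under galactose induction are exposed to compounds for 24 hr at 30 deg C. BacTiter-Glo luminescence measures growth, so protective compounds score as activators.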
Numbers without * were called inactive; i = inactive; ? = inconclusive; nt = no result shown; [ ] = remark or other dose. In the library only some 2% were active in any assay of this set; here they are far more common. Unless noted, calls follow the shape of the dose curve; as a rule, active = well fitted curve in the direction sought with a large enough effect; inconclusive = small, poorly fitted or top-dose-only effect, or another doubt; inactive = no such curve, though single readings can be large; an effect the other way counts as inactive or inconclusive. Potency is read from the fitted curve at half-maximal effect.

SMILES	MBNL1-CUG inh	Abeta rescue	Glioma ERSR ind	aSyn yeast inh	FUS suppressor	TDP43 rescue
C#Cc1ccc(NC(=O)C2(C)CCN2C(=O)Cc2ccc(C(C)(C)C)cc2)cc1 (configuration not stated)	nt	i	-2%	1%	i	22%
COc1ccc(NC(=O)c2sc(-c3ccccc3)nc2C)c(OC)c1	14%	i	-2%	-1%	i	5%
CCOC(=O)Nc1cccc(OCC(=O)Nc2ccccc2OC)c1	-17%	i	4%	-7%	i	16µM*
COc1ccc(-n2ncc3c2CC(C)(C)CC3NC(=O)c2oc(C)cc2C)cc1 (configuration not stated)	-4%	i	-4%	2%	i	-3%
CCCCN1C(=O)N2Cc3ccc(C)cc3C2CS1(=O)=O (configuration not stated)	nt	nt	nt	nt	i	nt
C[C@H](O)[C@@H]1CN2CCc3c([nH]c4cccc(-c5ccccc5)c34)[C@@H]2C[C@@H]1N(C)C(=O)Nc1ccccc1	nt	nt	nt	nt	i	nt
C#CCNC(=O)C[C@H]1C[C@@]2(C(=O)OC)C(=C[C@H](C3CCCC3)O[C@@H]2C)N(CCc2ccc(OC)c(OC)c2)C1=O	nt	nt	nt	nt	i	nt
CCOC(=O)Nc1ccc(C(=O)/C=C/c2ccccc2)cc1	-6%	i	?	1%	i	14µM*
Cc1ccc(C2OC(=O)c3ccccc32)cc1 (configuration not stated)	-7%	i	2%	2%	nt	35µM*
CCCOc1ccc(C(=O)NNC(=S)NC(=O)c2cc(-c3ccc(Cl)cc3)nc3ccccc23)cc1	8%	i	?	4%	i	13µM*
C#CCNC(=O)C[C@H]1C[C@@]2(C(=O)OC)C(=C[C@H](C(C)(C)C)O[C@@H]2C)N(Cc2ccco2)C1=O	nt	nt	nt	nt	i	nt
Cc1nc(CC(=O)N2CCC(n3c(C4CCC4)nc4cccnc43)CC2)cs1	nt	nt	-4%	nt	nt	nt
COc1ccc(OC)c(-c2cc(Cl)c3c(c2)CC(CNC(=O)C(C)N2CCOCC2)O3)c1 (configuration not stated)	nt	nt	0%	nt	nt	nt
O=C(Nc1ccc2c(c1)Cc1ccccc1-2)NC1CCCCN(Cc2cccc(Cl)c2)C1=O (configuration not stated)	nt	nt	nt	nt	i	nt
O=C(Nc1nc(-c2cccs2)c(-c2ccccc2)s1)c1ccco1	18%	i	4%	-24%	i	13µM*
CCn1c(SCc2nc(-c3ccccc3)no2)nnc1-c1cccs1	-6%	i	-1%	6%	i	13µM*
Cc1cc(C)c2c(CN3CCCCC3)cc(=O)oc2c1	5%	i	9%	-8%	i	-11%
Cc1cc(SCC(=O)NC2CC2)nc2ccccc12	nt	i	-1%	7%	i	?
COc1ccc(C2(C(=O)NCC3Cc4cccc(-c5cccnc5)c4O3)CCCC2)cc1 (configuration not stated)	nt	nt	-6%	nt	nt	nt
CCOC(=O)c1ccc(CNc2ncnc3nc[nH]c23)cc1	nt	nt	-2%	25µM*	nt	nt
Cc1ccc(CN2CCCCC(NC(=O)c3ccc(F)cc3)C2=O)cc1 (configuration not stated)	nt	nt	nt	nt	i	nt
CC(C)(C)c1ccc(C(=O)Nc2cc(Cl)ccc2C(=O)O)cc1	nt	nt	nt	nt	i	nt
O=C(c1cc(-c2ccc(O)cc2)on1)N1CCN(c2ccccc2)CC1	-4%	i	5%	10%	i	10µM*
CN(C(=O)[C@@H](C1CC1)[C@@H](O)c1ccc2ccccc2c1)c1ccccc1	nt	nt	nt	nt	i	nt
O=C(CSc1nc2scc(-c3ccco3)c2c(=O)n1-c1ccccc1)N1CCOCC1	8%	i	-2%	0%	i	-8%
SMILES	MBNL1-CUG inh	Abeta rescue	Glioma ERSR ind	aSyn yeast inh	FUS suppressor	TDP43 rescue
COc1ccccc1N1CCN(C(=O)c2cc(-c3ccc(C)c(F)c3)on2)CC1	nt	i	nt	nt	i	35µM*
COc1ccc(NC(=O)N(C)C[C@H]2Oc3c(NC(=O)Nc4ccc(C(F)(F)F)cc4)cccc3C(=O)N([C@H](C)CO)C[C@@H]2C)cc1	nt	i	-6%	-11%	25µM*	-12%
C=CCNC(=S)N/N=C/c1ccc(C(C)(C)C)cc1	-5%	7.9µM*	6%	1%	i	-5%[0.397 µM]
NC(=O)CSc1nc2scc(-c3ccco3)c2c(=O)n1-c1ccccc1	34%	i	-3%	-1%	22µM*	2%
CNC(=O)c1ccc2c(c1)N(Cc1cc(C)ccc1C)C(=O)c1ccccc1S2	nt	i	nt	nt	?	16µM*
O=C(N/N=C/c1cccc(Oc2ccccc2)c1)c1cc[n+]([O-])cc1	?	i	-2%	-1%	i	-28%[0.397 µM]
COCC(=O)Nc1cc(C(=O)N2CC3CCC2C3)c2c(c1)nc(-c1ccncc1)n2C (configuration not stated)	nt	nt	-3%	nt	nt	nt
Cc1cc(C)n2c(SCc3ccc(C#N)cc3)nnc2n1	-14%	i	-1%	0%	i	22µM*
CC(C)(C)OC(=O)N1CCc2onc(-c3ccc(Cl)cc3)c2C1=O	nt	i	-4%	11%	i	?
C=CCS(=O)(=O)c1nc2ccccc2s1	-20%	i[9.22 µM]	-15%	0%	i	22µM*
O=C(Nc1cccc(C(F)(F)F)c1)c1cc(-c2ccco2)on1	0%	i	2%	-2%	i	-2%
Cc1ccc(O)c(C(=O)C=Cc2ccccc2)c1	nt	i	10%	?	nt	13µM*
COc1cccc(OCc2nc3ccccc3n2Cc2ccccc2)c1	nt	?	-1%	nt	i	22µM*
O=C(COc1ccc(Cl)cc1)NCC(c1ccco1)S(=O)(=O)c1ccc(Cl)cc1 (configuration not stated)	nt	i	-2%	nt	i	35µM*
COc1ccc(Nc2ncnc3scc(-c4ccc(OC)cc4)c23)cc1	-9%	i	-4%	1%	nt	22µM*
Clc1ccc(-c2csc(N/N=C/c3ccco3)n2)cc1	1%	i	1%	-28%	i	6.3µM*
O=C1c2ccccc2C(=O)N1CCc1c(-c2ccccc2)[nH]c2ccccc12	nt	i	2%	10%	i	11µM*

Screening results: PubChem BioAssay, National Center for Advancing Translational Sciences (NCATS)
